The record followed here is PubChem BioAssay (EPA / NIEHS).

Calls of active or inactive are those of the source. Rule for the calls: active = hit-call score of the fitted dose curve at least 0.9, where 1 is the maximum; inactive = score below 0.9.

Read-out in the assay: CYP3A5 (gene 1577)
Put plainly: LTEA_HepaRG_CYP3A5: Life Technologies and Expression Analysis (LTEA) Assay for CYP3A5 using HepaRG (AID 2283493). Particulars: mRNA level, 48 h; actives raise or lower the signal. Here is the method:
LTEA_HepaRG is a cell based, multiplexed-readout assay that uses HepaRG, a human liver cell line, with measurements taken at 48 hours after chemical dosing on a 96-well plate.LTEA_HepaRG_CYP3A5 is one of 102 assay component(s) measured in the LTEA HepaRG cell culture assay. It is a marker of NR mediated metabolism.Data from the assay component LTEA_HepaRG_CYP3A5 was analyzed into 1 endpoint. This assay endpoint, LTEA_HepaRG_CYP3A5, was analyzed with bidirectional fitting relative to DMSO as the negative control and baseline of activity. Using a type of inducible reporter, measures of mRNA induction for gain or loss-of-signal activity can be used to understand regulation of transcription factor activity. To generalize the intended target to other relatable targets, this assay endpoint is annotated to the cyp intended target family, where the subfamily is xenobiotic metabolism.
A total of 1060 chemcials from the ToxCast library were tested in eight-point concentration-response experiments. Cell culture and cytotoxicity assays were conducted at Thermo Fisher Scientific's Custom Services facility (Madison, WI). A single lot of human HepaRG cells (Thermo Fisher Scientific, Frederick, MD) was used for the cell culture experiments. 96-well format collagen type I coated plates of human HepaRG cells were prepared using established methods. Briefly, cryopreserved HepaRG cells were thawed, plated at a density of approximately 100,000 cells/well in HepaRG Thaw, Plate, and General Purpose media (HPRG770, Thermo Fisher Scientific), and incubated for 48 hours. 0.5% DMSO was selected as vehicle control to balance the requisite need of DMSO in HepaRG cultures to maintain differentiation (for example, baseline metabolism, proportions of hepatocytes vs. cholangiocytes), while enabling further hepatic receptor pathway activation (for example, PXR and CAR) in response to chemical exposure. 48 hours after plating, the culture medium was replaced with HepaRG Serum-Free Incudtion Media. Cells were exposed to each test chemical in duplicate and maintained in CO2 incubators for another 48 hours. Chemical plates were thawed to room temperature and 200x concentrations of treatment groups were prepared. 8-point conentration-reponse curves were made with the highest exposure at 100 uM, followed by half-log dilutions, all in 0.5% DMSO. Each test plate contained variouse controls, induction positive controls (1mM phenobarbital), cytotoxicity positive controls ([…] aflatoxin B1), vehicle controls (0.5% DMSO), and total lysis controls (0.5% DMSO). Cell morphology images were taken using an Essen IncuCyte FLR automated microscope, with six 96-well plates imaged in about 24 minutes. Images were captured and exported and JPEG files. Spent culture media was transfered to black-well plates for the LDH assay, and remaining media was sorted at -80 C for later use. Cells were treated with RLT buffer and frozen until shipped for gene expression analysis. Total RNA was isolated from the cell suspension in 75 uL of Buffer RLT (Qiagen, Germantown, MD 20874) by Quintiles/Expression Analysis (Durham, NC) using a custom isolation procedure. Total RNA from each plate well was transferred to a preamplification plate. Fluidigm's 96.96 Dynamic ArrayTM (Fluidigm, Amsterdam, the Netherlands) technology was used for gene expression analyses by quantitative reverse transcription polymerase chain reaction (qRT-PCR, performed by Quintiles/Expression Analysis, Durham, NC)89. Standard TaqManTM Assays (Applied Biosystems/ThermoFisher Scientific, Foster City, CA) were used to assess the expression of 93 genes selected based on their selectivity and sensitivity to important hepatic receptors known to be modulated by environmental chemicals; importance in human hepatocyte functionality; and hepatotoxicity. […]
Take `OCC1CO1` (centres undefined): the compound was called inactive. Next, `Nc1cc2c3c(c1)C(c1ccccc1)=N[C@@H](NC(=O)c1cccnc1)C(=O)N3CC2`: “inactive”; `c1cc2c3c(cccc3c1)CC2`: “inactive”; `CC(C)(C)OOC(C)(C)C`: “inactive”. Next, `CCCCN(CCCC)SN(C)C(=O)Oc1cccc2c1OC(C)(C)C2`: “inactive”. Under `CCC(C)(C)c1ccc(O)cc1` stands “inactive”. For the compound `CCCCCCCc1ccc(O)cc1`, the outcome was inactive. Under `CCCCc1ccccc1` stands “inactive”; under `[N-]=[N+]=[N-]`, “inactive”. Under `ClC(Cl)c1ccccc1` stands “inactive”; under `CCOc1ccc(C(C)(C)COCc2cccc(Oc3ccccc3)c2)cc1`, “inactive”. Take `CSC(C)(C)C=NO`: the compound was called inactive. Next, `Cc1ccc(N)cc1N`: “inactive”; `CCCCN(CCCC)N=O`: “inactive”; `O=[N+]([O-])c1ccc(Cl)c(Cl)c1`: “inactive”.

For `COCCOCCO`, the outcome was inactive.

For `CCCN(CCC)c1c([N+](=O)[O-])cc(C(C)C)cc1[N+](=O)[O-]`, the compound was called inactive. Under `Cc1ccc([N+](=O)[O-])cc1C` stands “inactive”; under `c1ccc(OP(Oc2ccccc2)Oc2ccccc2)cc1`, “inactive”; under `CCNc1nc(Cl)nc(NC(C)(C)C)n1`, “inactive”.

On to `CCOS(=O)(=O)OCC`, for which the compound was classed as inactive. Under `Cc1cccc(N)c1` stands “inactive”. For `ClC1=C(Cl)C2(Cl)C3C(Cl)C(Cl)CC3C1(Cl)C2(Cl)Cl` (centres undefined), the call was inactive. Next, `O=C(O)C(Cl)Cl`: “inactive”; `ClC(Cl)(Cl)c1ccccc1`: “inactive”; `CN(C)C(=O)Cl`: “inactive”. Next, `O=C(O)C1C(C(=O)O)C2(Cl)C(Cl)=C(Cl)C1(Cl)C2(Cl)Cl` (centres undefined): “inactive”; `Nc1ccc(Cl)cc1`: “inactive”; `Nc1ccc2ccccc2c1`: “inactive”. Next, `CCN(CC)c1ccccc1`: “inactive”; `CCOP(=S)(OCC)SCSCC`: “inactive”; `CC(Cl)(Cl)C(=O)O`: “inactive”. As for `CCC1(c2ccccc2)C(=O)N=C(O)NC1=O` (centres undefined), the result was inactive. Under `CC(Cc1ccc(OCC(=O)O)cc1)NCC(O)c1csc(C(F)(F)F)n1` (centres undefined) stands “inactive”; under `c1nc[nH]n1`, “inactive”. Under `CCOC(=O)c1ccccc1C(=O)OCC` stands “inactive”; under `O=[N+]([O-])c1ccccc1`, “inactive”. In the case of `O=P1(N(CCCl)CCCl)NCCCO1` (centres undefined), the compound was classed as inactive. Under `c1ccc2c(c1)Nc1ccccc1S2` stands “inactive”.
